# TDP1 cell CPT = qHTS for Inhibitors of human tyrosyl-DNA phosphodiesterase 1 (TDP1): qHTS in cells in presence of CPT. chicken DT40 Tdp1-/-;hTDP1 cells + 20 nM CPT, ATP luminescence, 48 h. Potency, µM (series often up to 46.2 µM), inactives show top-dose activity change, negative = growth inhibition, actives largely listed as inhibitors. 420,000 compounds, 12% hits; note: nearly all actives have a fitted effect of over 55% in size
#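 Chicken DT40 Tdp1-/- cells stably complemented with human TDP1 were seeded at 400 cells/well in medium containing 20 nM camptothecin, exposed to pin-transferred compounds, and grown at 37 °C for at least 48 hr. Viability was read as ATP luminescence.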
# TDP1 cell noCPT = qHTS for Inhibitors of human tyrosyl-DNA phosphodiesterase 1 (TDP1): qHTS in cells in absence of CPT; DT40 Tdp1-/- hTDP1 cells, no CPT, ATP luminescence, 48 h; Potency, µM (doses to about 46.2 µM), for inactives: at the top dose activity change, negative = growth inhibition, usual class: inhibitors; 420,000 compounds, 15% hits; AID 686978, 2013; note: nearly all actives have a fitted effect of over 55% in size
#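 Stably hTDP1-transfected Tdp1-null chicken DT40 cells were treated with library compounds minus camptothecin and grown for at least 48 hr at 37 °C, after which cellular ATP was quantified by luminescence.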
# TDP1 inh = qHTS Assay for Inhibitors of Tyrosyl-DNA Phosphodiesterase (TDP1). Tyrosyl-DNA phosphodiesterase 1 (Homo sapiens), Q9NUW8. recombinant TDP1, AlphaScreen DNA substrate cleavage. Potency, µM (doses to about 130 µM), inactives show at the top dose activity change, negative = inhibition, usual class: inhibitors. 350,000 compounds, 0.28% hits; note: nearly all actives have a fitted effect of over 40% in size
# Target sequence (Q9NUW8 whole entry, looked up): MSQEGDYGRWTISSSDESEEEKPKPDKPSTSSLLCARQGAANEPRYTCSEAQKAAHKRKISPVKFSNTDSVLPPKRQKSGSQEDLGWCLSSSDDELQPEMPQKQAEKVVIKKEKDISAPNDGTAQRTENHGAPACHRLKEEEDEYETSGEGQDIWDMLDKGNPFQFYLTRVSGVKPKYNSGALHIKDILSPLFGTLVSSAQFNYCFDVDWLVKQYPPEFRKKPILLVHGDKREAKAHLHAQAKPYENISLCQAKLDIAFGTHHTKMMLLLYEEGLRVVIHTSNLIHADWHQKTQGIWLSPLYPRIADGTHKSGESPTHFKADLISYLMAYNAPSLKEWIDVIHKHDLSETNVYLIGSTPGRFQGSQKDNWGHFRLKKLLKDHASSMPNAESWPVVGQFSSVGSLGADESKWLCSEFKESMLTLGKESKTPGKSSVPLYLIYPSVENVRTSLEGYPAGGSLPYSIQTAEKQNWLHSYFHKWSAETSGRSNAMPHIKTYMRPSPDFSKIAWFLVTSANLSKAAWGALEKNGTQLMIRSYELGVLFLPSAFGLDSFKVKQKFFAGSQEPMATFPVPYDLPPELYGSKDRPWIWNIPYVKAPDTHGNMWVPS
#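 Tdp1 1 nM final; 15 min RT w/ cpd; substrate 15 nM, 5 min; beads 10 ug/ml, 10 min; AlphaScreen read. Neg ctrl: no enzyme.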
# RORgamma inh = qHTS for inhibitors of ROR gamma transcriptional activity | Nuclear receptor ROR-gamma (Mus musculus), P51450 | Drosophila S2 Gal4-RORgamma UAS-luciferase reporter, 20 h | Potency, µM (titrated, usually from 53.6 µM), for inactives: at the top dose activity change, negative = inhibition, most hits filed as inhibitors | 310,000 compounds, 5.4% hits; note: nearly all actives have a fitted effect of over 60% in size
#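 Schneider cells (Drosophila), stable Gal4 DBD–ROR gamma + UAS-luc; 1 hr cmpd preincubation; Cu2+ induction 700 uM final; 20 hr ambient; luminescence.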
# Gal4-VP16 FLuc = VP16 counterscreen qHTS for inhibitors of ROR gamma transcriptional activity. AID 2546, 2010. 310,000 compounds, 3.5% hits. Drosophila S2 Gal4-VP16 UAS-luciferase, luminescence, 20 h. Potency, µM (titrated, usually from 53.6 µM), for the others: at the top dose activity, negative = inhibition, most hits filed as inhibitors;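 note: Gal4-VP16 expression switched on by copper sulfate through the metallothionein promoter; nearly all actives have a fitted effect of over 50% in size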
# The depositor's hits bear a star; u = inconclusive; x = no result shown; [ ] = dose if it differs, or a comment. In the library only some 19% were active in any assay of this set; here they are far more common. Calls come from the whole dose curve; as a rule, active = well fitted curve in the direction sought with a large enough effect; inconclusive = small, poorly fitted or top-dose-only effect, or another doubt; inactive = no such curve, though single readings can be large; an effect the other way counts as inactive or inconclusive. % is set by controls: 0 for no effect and ±100 for the full control effect; potency is the fitted concentration of half-maximal effect.
SMILES,TDP1 cell CPT,TDP1 cell noCPT,TDP1 inh,RORgamma inh,Gal4-VP16 FLuc
O=C(O)c1ccccc1/C=N/NC(=S)NCc1ccccc1,-13%,-10%,0%,-15%,18%
O=S(=O)(Cc1ccccc1)C(CCCc1ccccc1)S(=O)(=O)Cc1ccccc1,23µM*,21µM*,x,x,x
CCOc1ccc(NCc2cccn2-c2nnc(N3CCC(C(=O)NCCCN4CCCCC4C)CC3)s2)cc1 (stereo not given),u,u,15%,4%,-4%
N=c1c2ccccc2nnn1-c1ccc(C(F)(F)F)cc1,u,6.5µM*,1%,-37%,-7%
CCCn1c(=S)[nH]c2cc(C(=O)N3CCN(C(=O)OCC)CC3)ccc2c1=O,-24%,-5%,5%,-44%,0%
Cc1cccc(N2C(=O)CS(=O)(=O)C23C(=O)N(Cc2c(F)cccc2Cl)c2ccccc23)c1 (stereo not given),21µM*,23µM*,0%,x,x
CCOC(=O)C1CCN(S(=O)(=O)c2c(Cl)ccc3nonc23)CC1,x,x,8%,2.2µM*,2.8µM*
CC(C)C[C@@H]1CN=C(N)N1C[C@@H]1CCCN1C[C@H](C)N1C[C@@H](Cc2ccccc2)N(CCc2ccc(Cl)c(Cl)c2)C1=N,18µM*,u,-2%,x,x
CCN(CC)CCNc1nc(SC)nc2sc3c(c12)CCN(C)C3,-3%,u,x,-13%,-7%
Cc1cc(C)n(/N=C/c2ccc(C(C)C)cc2)c(=O)c1C#N,u,8.2µM*,4%,-42%,u
O/N=C/c1ccc2ccccc2n1,-2%,-21%,x,-30%,-5%
CCCOc1ccc(CNC(=O)CCCN2C(=O)CSc3c2c(C)nn3-c2ccccc2)cc1,21µM*,u,5%,x,x
CCOc1ccc(C(=O)Nc2nc(C)c(C(=O)OC)s2)cc1,-35%,-22%,4%,u,-10%
COc1ccccc1Nc1c2c(nc3ccc(NC(=O)c4ccccc4F)cc13)CCCC2,5.2µM*,16µM*,12%,x,x
CCc1nn(C(C)C(=O)N2CCN(c3cccc(C(F)(F)F)c3)CC2)c(=O)c2cc3occc3n12 (stereo not given),u,23µM*,5%,x,x
COc1ccc(C2C=C(c3ccccc3)Nc3nc(NC(=O)/C=C/c4ccc(Cl)cc4)nn32)cc1 (stereo not given),15µM*,12µM*,11%,x,x
COc1ccc(-c2csc(/C(C#N)=C(\O)CSc3nccn3C)n2)cc1OC,u,15µM*,4%,u,-7%
O=C(N/N=C/c1ccc(N2CCOCC2)o1)c1ccccc1[N+](=O)[O-],0%,u,5%,13µM*,u
CCOC(=O)N1CCN(Cc2nc3cc(NC(=O)CC(C)C)ccc3n2C)CC1,-23%,u,x,3%,0%
COc1ccc2c(c1)c1nnc(SCCN3CCOCC3)nc1n2C,u,16µM*,x,x,x
CCCNC(=S)NNC(=O)c1cc(C2CC2)nc2ccccc12,u,-11%,2%,11µM*,10µM*
CCN(CC)C(=O)c1[nH]cnc1C(=O)N[C@@H](C)C(=O)OC(C)(C)C,-3%,-13%,-1%,-1%,20%
CCc1cc2c(cc(C(=O)O)n2C)s1,-3%,-9%,2%,2%,10%
CN1CCN(CCCNC(=O)c2ccc(Cn3c(=S)[nH]c4ccc(Br)cc4c3=O)cc2)CC1,u,u,-2%,7%,1%
Oc1c(C(c2ccccn2)N2CCC(Cc3ccccc3)CC2)cc(Cl)c2cccnc12 (stereo not given),4.1µM*,2.9µM*,11%,u,u
SMILES,TDP1 cell CPT,TDP1 cell noCPT,TDP1 inh,RORgamma inh,Gal4-VP16 FLuc
COc1ccc(N2CC(NC(=O)COc3ccc4ccccc4c3)CC2=O)cc1 (stereo not given),-22%,-14%,3%,x,x
CCOC(=O)c1ccc(NC(=O)c2c(N)n(C)c(=O)n(C)c2=O)cc1,-6%,-11%,x,x,x
COc1ccc(N2C(N)=NC(N)=NC2(C)C)cc1,u,0.33µM*,6%,-22%,4%
CN(C)c1cccc(OC2C=CC(C#Cc3ccccc3)OC2CO)c1 (stereo not given),x,x,7%[21 µM],-15%[10 µM],8%[10 µM]
Cc1ccc(Cn2c(SCC(C)C)nc3c2c(=O)n(C)c(=O)n3C)cc1,26µM*,26µM*,1%,0%[0.365 µM],x
CCOc1cc(/C=C/C(=O)O)ccc1OCCO,13µM*,18µM*,0%,0%,6%
COCCOC(=O)C1=C(C)NC(C)=C(C(=O)OCCOC)C1/C=C/c1ccccc1OC,u,u,0%,5%,-5%
CCOC(=O)c1c(-c2ccccc2)oc2ccc(OCC)cc12,11%,1%,-4%,2%,3%
CC(=O)c1ccc(N2CCN(C(=O)Cc3ccccc3)CC2)c(F)c1,u,u,x,u,-3%
Cc1ccccc1S(=O)(=O)N1CC(C(=O)O)=CC[C@H]1c1ccc(Cl)cc1,-10%,-7%,1%,x,x
Cc1ccc(Oc2nc(CN3CCOCC3)nc3sc4c(c23)CCC(C)C4)cc1C (stereo not given),-25%,u,0%,7.9µM*,11µM*
Cc1ccccc1Nc1cc(C(=O)NCc2cccs2)c2ccccc2n1,21µM*,u,0%,x,x
CCN(CC)S(=O)(=O)c1cc(NC(=O)COC(=O)c2sc3ccccc3c2Cl)ccc1C,0%,-7%,3%,-7%,-6%
CCCCC(=O)NC(c1ccccc1Cl)c1ccc2cccnc2c1O (stereo not given),8.2µM*,6.5µM*,x,5µM*,3.5µM*
Cc1nn(Cc2ccc(F)cc2)c2sc(C(=O)Nc3ccc(N4CCOCC4)cc3N3CCOCC3)cc12,8.2µM*,7.3µM*,10%,u,-6%
COc1cccc(/C=C/C2=CC(C)(C)NC(=S)N2)c1,-7%,u,-2%,1.3µM*,5µM*
Cc1occc1C(=O)n1cnc2ccccc21,x,x,5%,-8%,0%
COc1ccncc1-c1csc(C(O)c2ccccc2)n1 (stereo not given),u,-45%,x,x,x
CCO/C(C)=N/n1c2nc3ccccc3nc2c2c(=O)n(Cc3ccccc3Cl)c(C)nc21,u,26µM*,-2%,0%,-3%
COc1ccc(Cl)cc1NC(=O)Cn1c(=O)n(Cc2ccco2)c(=O)c2ccc(C(=O)NC3CCCC3)cc21,-8%,-11%,2%,x,x

# Bioassay records (PubChem)
